Where a chain is given by its changes, count along the chain named. Whole data set: some 16,000 sequences, median “ka relative to ugcaugu” near 0.096, cut for the highest 2% near 0.35. The sample holds the highest values, similar sequences and a random draw of the others, so the mix is not that of the screen.
T1: RBFOX1 RRM RbFoxmut (Fox-RRM*) (Homo sapiens, UniProt Q9NWB1 109-208, R118D;E147R;N151S;E152T)
T1 sequence: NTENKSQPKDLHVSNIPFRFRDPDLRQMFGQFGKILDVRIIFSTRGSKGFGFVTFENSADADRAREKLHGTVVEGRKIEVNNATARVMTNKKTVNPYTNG

B1: CAUAUAU (DNA:RNA)
RNA: GGGAGACCGGAAUUCAGAUUGUCCCAUAUAUUUAAAUCCCGUCGUAGCCACCA
DNA 1: CAATCTGAATTCCGGTCTCCC
DNA 2: TGGTGGCTACGACGGGATT
B2: CGAAACU (DNA:RNA)
RNA: B1 RNA with A26G, U27A, U29A, A30C
DNA 1: CAATCTGAATTCCGGTCTCCC
DNA 2: TGGTGGCTACGACGGGATT
B3: GAGCAUG (DNA:RNA)
RNA: B1 RNA with C25G, U27G, A28C, U29A, A30U, U31G
DNA 1: CAATCTGAATTCCGGTCTCCC
DNA 2: TGGTGGCTACGACGGGATT
B4: CGGAAUG (DNA:RNA)
RNA: B1 RNA with A26G, U27G, U29A, A30U, U31G
DNA 1: CAATCTGAATTCCGGTCTCCC
DNA 2: TGGTGGCTACGACGGGATT
B5: CUAAAUG (DNA:RNA)
RNA: B1 RNA with A26U, U27A, U29A, A30U, U31G
DNA 1: CAATCTGAATTCCGGTCTCCC
DNA 2: TGGTGGCTACGACGGGATT
B6: GAGAUUG (DNA:RNA)
RNA: B1 RNA with C25G, U27G, A30U, U31G
DNA 1: CAATCTGAATTCCGGTCTCCC
DNA 2: TGGTGGCTACGACGGGATT
B7: ACGAAUC (DNA:RNA)
RNA: B1 RNA with C25A, A26C, U27G, U29A, A30U, U31C
DNA 1: CAATCTGAATTCCGGTCTCCC
DNA 2: TGGTGGCTACGACGGGATT
B8: GAGCAUC (DNA:RNA)
RNA: B1 RNA with C25G, U27G, A28C, U29A, A30U, U31C
DNA 1: CAATCTGAATTCCGGTCTCCC
DNA 2: TGGTGGCTACGACGGGATT
B9: GAGACCG (DNA:RNA)
RNA: B1 RNA with C25G, U27G, U29C, A30C, U31G
DNA 1: CAATCTGAATTCCGGTCTCCC
DNA 2: TGGTGGCTACGACGGGATT
B10: GAGAGCA (DNA:RNA)
RNA: B1 RNA with C25G, U27G, U29G, A30C, U31A
DNA 1: CAATCTGAATTCCGGTCTCCC
DNA 2: TGGTGGCTACGACGGGATT
B11: ACGAUUG (DNA:RNA)
RNA: B1 RNA with C25A, A26C, U27G, A30U, U31G
DNA 1: CAATCTGAATTCCGGTCTCCC
DNA 2: TGGTGGCTACGACGGGATT
B12: GUAAAUG (DNA:RNA)
RNA: B1 RNA with C25G, A26U, U27A, U29A, A30U, U31G
DNA 1: CAATCTGAATTCCGGTCTCCC
DNA 2: TGGTGGCTACGACGGGATT
B13: ACGAAUG (DNA:RNA)
RNA: B1 RNA with C25A, A26C, U27G, U29A, A30U, U31G
DNA 1: CAATCTGAATTCCGGTCTCCC
DNA 2: TGGTGGCTACGACGGGATT
B14: GAGAAUG (DNA:RNA)
RNA: B1 RNA with C25G, U27G, U29A, A30U, U31G
DNA 1: CAATCTGAATTCCGGTCTCCC
DNA 2: TGGTGGCTACGACGGGATT
B15: CUAUAAG (DNA:RNA)
RNA: B1 RNA with A26U, U27A, A28U, U29A, U31G
DNA 1: CAATCTGAATTCCGGTCTCCC
DNA 2: TGGTGGCTACGACGGGATT
B16: GUCAGCC (DNA:RNA)
RNA: B1 RNA with C25G, A26U, U27C, U29G, A30C, U31C
DNA 1: CAATCTGAATTCCGGTCTCCC
DNA 2: TGGTGGCTACGACGGGATT
B17: GCACGGU (DNA:RNA)
RNA: B1 RNA with C25G, A26C, U27A, A28C, U29G, A30G
DNA 1: CAATCTGAATTCCGGTCTCCC
DNA 2: TGGTGGCTACGACGGGATT
B18: CUAAUAG (DNA:RNA)
RNA: B1 RNA with A26U, U27A, U31G
DNA 1: CAATCTGAATTCCGGTCTCCC
DNA 2: TGGTGGCTACGACGGGATT
B19: UCCGCGC (DNA:RNA)
RNA: GGGAGACCGGAAUUCAGAUUGUCCUCCGCGCUUAAAUCCCGUCGUAGCCACCA
DNA 1: CAATCTGAATTCCGGTCTCCC
DNA 2: TGGTGGCTACGACGGGATT
B20: CCCAGAA (DNA:RNA)
RNA: B1 RNA with A26C, U27C, U29G, U31A
DNA 1: CAATCTGAATTCCGGTCTCCC
DNA 2: TGGTGGCTACGACGGGATT
B21: UAGAAUC (DNA:RNA)
RNA: B1 RNA with C25U, U27G, U29A, A30U, U31C
DNA 1: CAATCTGAATTCCGGTCTCCC
DNA 2: TGGTGGCTACGACGGGATT
B22: CAGAUUG (DNA:RNA)
RNA: B1 RNA with U27G, A30U, U31G
DNA 1: CAATCTGAATTCCGGTCTCCC
DNA 2: TGGTGGCTACGACGGGATT
B23: UAGAAUG (DNA:RNA)
RNA: B1 RNA with C25U, U27G, U29A, A30U, U31G
DNA 1: CAATCTGAATTCCGGTCTCCC
DNA 2: TGGTGGCTACGACGGGATT
B24: UAGAUUG (DNA:RNA)
RNA: B1 RNA with C25U, U27G, A30U, U31G
DNA 1: CAATCTGAATTCCGGTCTCCC
DNA 2: TGGTGGCTACGACGGGATT
B25: CAGAAUG (DNA:RNA)
RNA: B1 RNA with U27G, U29A, A30U, U31G
DNA 1: CAATCTGAATTCCGGTCTCCC
DNA 2: TGGTGGCTACGACGGGATT

Each binder was assayed against T1, RBFOX1 RRM RbFoxmut (Fox-RRM*) (assay: EMSA; HiTS-Eq, 1 nM pool, 10 min; buffer printed only for the single-RNA assays: 10 mM Tris pH 7.5, 150 mM NaCl, 3.4 mM EDTA, 0.001% NP-40, 30 C). Conditions: tags: His6 N-terminal (pET28a); label: 5' 32P.
Outline: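 Purified RbFox RRM, wild type or mutant, was incubated for 10 min in 50 µL with 1 nM of a 5′-radiolabelled RNA pool carrying 7 randomized nucleotides, whose flanks were annealed to DNA oligonucleotides, over a series of increasing protein concentrations. Unbound RNA was resolved on 8% native PAGE, cut out, reverse-transcribed, barcoded by PCR and sequenced on an Illumina HiSeq 2500. Relative association constants were derived from changes in read counts for each RNA species versus the control reaction and normalised to the cognate motif.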

First: B1
Second: B2
The binding signal of the first is higher: 0.114 KA relative to UGCAUGU for the first, 0.0571 KA relative to UGCAUGU for the second.

Compared with B3, B4 is higher in binding signal: 1.12 KA relative to UGCAUGU for the first, 1.43 KA relative to UGCAUGU for the second.

Compared with B5, B6 is higher in binding signal: 0.0852 KA relative to UGCAUGU for the first, 0.314 KA relative to UGCAUGU for the second.

Compared with B7, B8 is lower in binding signal: 0.283 KA relative to UGCAUGU for the first, 0.278 KA relative to UGCAUGU for the second.

Compared with B9, B10 is higher in binding signal: 0.0845 KA relative to UGCAUGU for the first, 0.151 KA relative to UGCAUGU for the second.

First: B11
Second: B12
The binding signal of the first is higher: 0.234 KA relative to UGCAUGU for the first, 0.125 KA relative to UGCAUGU for the second.

First: B13
Second: B14
The binding signal of the first is lower: 1.2 KA relative to UGCAUGU for the first, 1.5 KA relative to UGCAUGU for the second.

First: B15
Second: B16
The binding signal of the first is higher: 0.0991 KA relative to UGCAUGU for the first, 0.0902 KA relative to UGCAUGU for the second.

First: B17
Second: B18
The binding signal of the first is higher: 0.289 KA relative to UGCAUGU for the first, 0.0844 KA relative to UGCAUGU for the second.

First: B19
Second: B20
The binding signal of the first is higher: 0.0955 KA relative to UGCAUGU for the first, 0.0718 KA relative to UGCAUGU for the second.

First: B21
Second: B22
The binding signal of the first is lower: 0.125 KA relative to UGCAUGU for the first, 0.225 KA relative to UGCAUGU for the second.

Compared with B23, B24 is lower in binding signal: 0.953 KA relative to UGCAUGU for the first, 0.194 KA relative to UGCAUGU for the second.

With B25 the binding signal was 1.17 KA relative to UGCAUGU.
